S1P3 antag: S1P3 receptor antagonists, primary screen, cell-based; Sphingosine 1-phosphate receptor 3 (Homo sapiens), Q99500; CHO S1P3 NFAT-BLA reporter, FRET fluorescence, antagonist mode; inhibition, % at 4.98 µM; hit rate 0.27% among 170,000; AID 485, 2006;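 active = inhibition above the plate cutoff, the mean inhibition of test wells on that plate plus 3 SD, cut at about 28% in these data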;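 also: cells challenged with S1P at its EC80 of 0.8 µM; blue over green emission ratio from cleaved BLA substrate after 4 h stimulation; 0% = S1P-stimulated wells and 100% = unstimulated DMSO-only wells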
AI-2 QS mod: Vibrio harveyi AI-2 quorum sensing modulators, primary screen, JMH597 strain, luminescence/OD600 ratio | Vibrio harveyi JMH597 AI-2 luminescence/OD600 ratio, 9 h; active compounds read low; strain lacks LuxN and CqsS sensors; 0 = neutral-control median | activity change, % at 7.5 µM | hit rate 0.4% among 300,000 | AID 2094, 2009; in the data active = activity change below about -75%, passing the limit was not always enough;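 also: luminescence divided by OD600 gain over 9 h not by final OD600 alone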
Hsp70 act: Hsp70 transcriptional activators, primary screen, cell-based, HeLa, Hsp70 promoter luciferase, luminescence, 10 µM. hit rate 0.04% among 200,000. activation, % at 10 µM. HeLa Hsp70 promoter luciferase reporter; scaled: vehicle 0, proteasome-inhibitor control 100%. AID 1203, 2008;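 active = activation above the mean across all tested compounds plus 3 SD, cutoff set per campaign, cut at about 5.5% in these data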;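 also: 100% = MG132 at 30 µM as the positive control and 0% = DMSO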
S1P4 ag: S1P4 receptor agonists, primary screen, cell-based; Sphingosine 1-phosphate receptor 4 (Homo sapiens), O95977; S1P4-expressing cell line, agonist reporter assay; activation, % at 4.98 µM; hit rate 0.35% among 220,000; in the data active = activation above about 11%;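 also: 0% = DMSO vehicle and 100% = reference agonist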
Target sequence (O95977 whole entry, looked up): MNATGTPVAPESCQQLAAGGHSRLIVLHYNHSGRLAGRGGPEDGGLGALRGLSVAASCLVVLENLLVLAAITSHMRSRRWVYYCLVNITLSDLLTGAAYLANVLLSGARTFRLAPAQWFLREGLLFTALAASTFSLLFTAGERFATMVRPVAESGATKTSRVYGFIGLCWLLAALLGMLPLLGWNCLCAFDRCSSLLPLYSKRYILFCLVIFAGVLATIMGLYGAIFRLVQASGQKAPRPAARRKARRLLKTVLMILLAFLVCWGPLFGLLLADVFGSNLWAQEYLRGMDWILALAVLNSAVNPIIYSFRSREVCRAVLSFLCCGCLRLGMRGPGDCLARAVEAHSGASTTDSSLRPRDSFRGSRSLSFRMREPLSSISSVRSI
S1P4 antagonist: S1P4 receptor antagonists, primary screen, cell-based. hit rate 0.26% among 220,000. AID 1510, 2009. inhibition, % at 4.98 µM. S1P4-expressing cells, antagonist mode, reporter read-out. Sphingosine 1-phosphate receptor 4 (Homo sapiens), O95977; in the data active = inhibition above about 29%;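 also: 0% = wells stimulated with agonist and 100% = vehicle wells without agonist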
S1P4 antag conf: S1P4 receptor antagonists, human, confirmation, cell-based. shares compounds with S1P4 antagonist. S1P4-expressing cell line, antagonist mode, reporter read-out. inhibition, % at 4.98 µM. hit rate 71% among 520. AID 1524, 2009; in the data active = inhibition above about 30%
S1P1 antagonist: S1P1 receptor antagonists, human, counter-screen for S1P4 antagonist project, cell-based; hit rate 37% among 520; shares compounds with S1P4 antagonist; inhibition, % at 4.98 µM; cell-based S1P1 antagonist counterscreen, inhibition; AID 1564, 2009; in the data active = inhibition above about 40%;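 also: receptor stimulated with S1P near its EC80; 0% = agonist stimulated wells and 100% = vehicle only wells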
Numbers without * were called inactive. Shown are actives, neighbours in structure and some others; about 0.97% of the full set was active somewhere.

Results for COc1ccccc1C(=O)N/C(=C\c1cn(S(=O)(=O)N(C)C)c2ccccc12)C(=O)N1CCCC1 ?
AI-2 QS mod: 2

Results for CC(C)(C)OC(=O)N[C@@H](Cc1ccccc1)c1nnc(S(=O)(=O)Cc2cccc(F)c2)o1 ?
S1P3 antag: -9; AI-2 QS mod: 13; Hsp70 act: 0; S1P4 ag: -4; S1P4 antagonist: 78*; S1P4 antag conf: 94*; S1P1 antagonist: 10

What do the screens show for `O=C(Oc1ccc(Br)cc1C(=O)/C=C/c1ccccc1F)c1ccco1`?
AI-2 QS mod: -10; Hsp70 act: 0; S1P4 ag: 1; S1P4 antagonist: 41*; S1P4 antag conf: 94*; S1P1 antagonist: 34

What do the screens show for `COc1ccc(-c2cc(C(F)F)n3ncc(C(=O)N4CCCCC4)c3n2)cc1`?
AI-2 QS mod: 25; Hsp70 act: 0; S1P4 ag: 1; S1P4 antagonist: 5

How did NC(=S)N/N=C/c1ccc(-c2ccccc2)o1 do in these assays?
S1P3 antag: -2; AI-2 QS mod: inconclusive; Hsp70 act: 0; S1P4 ag: 0; S1P4 antagonist: -4

How did COc1ccc(NS(=O)(=O)c2cccc(NC(=O)CNC(C)=O)c2)cc1 do in these assays?
S1P3 antag: -5; AI-2 QS mod: 15; S1P4 ag: -1; S1P4 antagonist: -3

How did COc1ccc(C2(c3ccc(OC)cc3)NC(=O)N(CC(=O)Nc3ccc(OC(F)F)cc3)C2=O)cc1 do in these assays?
AI-2 QS mod: 3

Results for CN1Cc2c(N3CCOCC3)nc3sc(C(=O)c4ccc(Br)cc4)c(N)c3c2CC1(C)C ?
S1P3 antag: 12; AI-2 QS mod: 14; S1P4 ag: -2; S1P4 antagonist: 43*; S1P4 antag conf: 57*; S1P1 antagonist: 58*

Results for O=[N+]([O-])c1ccc(/C=[N+](\[O-])[C@@H]2CCCC[C@@H]2/[N+]([O-])=C/c2ccc([N+](=O)[O-])o2)o1 ?
AI-2 QS mod: 84

Results for COc1cccc(Nc2c([N+](=O)[O-])cncc2[N+](=O)[O-])c1 ?
AI-2 QS mod: 3

How did OC(CNCCc1ccccc1)COc1ccc(OCC(O)CNCCc2ccccc2)cc1 (stereo not drawn) do in these assays?
S1P3 antag: 9; AI-2 QS mod: -1; S1P4 ag: -1; S1P4 antagonist: 32*; S1P4 antag conf: 55*; S1P1 antagonist: 39

What do the screens show for `O=C(Nc1ccc(F)cc1F)Nc1ccccc1C(=O)NCCN1CCNC1=O`?
S1P3 antag: -19; AI-2 QS mod: 36; S1P4 ag: 0; S1P4 antagonist: 31*; S1P4 antag conf: -14; S1P1 antagonist: 11

How did Cc1cc(Nc2ccccc2)nc2cc(O)ccc12 do in these assays?
S1P3 antag: -15; AI-2 QS mod: 12; Hsp70 act: 0; S1P4 ag: 0; S1P4 antagonist: 92*; S1P4 antag conf: 81*; S1P1 antagonist: 41*

Results for Cc1[nH]c(C)c(S(=O)(=O)NCCc2ccccc2)c1C(=O)N1CCCCC1 ?
AI-2 QS mod: 34

What do the screens show for `CN(C(=O)C(Cl)Cl)c1ccc(OC(=O)c2ccco2)cc1`?
S1P3 antag: -25; AI-2 QS mod: 10; Hsp70 act: 0; S1P4 ag: -1; S1P4 antagonist: 33*; S1P4 antag conf: 34*; S1P1 antagonist: 18

What do the screens show for `O=C(/C=C/c1ccc(Br)cc1)c1ccco1`?
S1P3 antag: -1; AI-2 QS mod: 23; Hsp70 act: 0; S1P4 ag: -1; S1P4 antagonist: 54*; S1P4 antag conf: 81*; S1P1 antagonist: 18

What do the screens show for `CCCn1c(NC(=O)c2ccccc2)nc2ccccc21`?
S1P3 antag: -59; AI-2 QS mod: 9; Hsp70 act: 0; S1P4 ag: -3; S1P4 antagonist: 29*; S1P4 antag conf: 5; S1P1 antagonist: 9

Results for COc1cc(C(=S)N2CCN(c3ccccc3Cl)CC2)cc(O)c1O ?
S1P3 antag: -10; AI-2 QS mod: -1; Hsp70 act: 0; S1P4 ag: 1; S1P4 antagonist: -1

What do the screens show for `CCCCN(C)C(=O)c1cn(CC)c2ccc(S(=O)(=O)N(C)C)cc2c1=O`?
S1P3 antag: 3; AI-2 QS mod: 4; Hsp70 act: 0; S1P4 ag: 0; S1P4 antagonist: -7

Results for N#CC1(NC(=O)COc2ccc3ccc(=O)oc3c2)CCCCC1 ?
AI-2 QS mod: 11

Results for CC1=C(C(=O)Nc2ccc([N+](=O)[O-])cc2)C(c2cccc(C(F)(F)F)c2)NC(=S)N1c1ccccc1 (stereo not drawn) ?
AI-2 QS mod: 39; Hsp70 act: 0; S1P4 ag: -1; S1P4 antagonist: 31*; S1P4 antag conf: 33*; S1P1 antagonist: 15

Results for CCCC(C(=O)NC1CCCC1)N(Cc1ccc(OC)cc1)C(=O)c1snc(C(N)=O)c1N (stereo not drawn) ?
AI-2 QS mod: -8

How did Cc1ccc(-c2nc(C=Nc3ccc(O)cc3)c(O)o2)cc1 do in these assays?
S1P3 antag: 18; AI-2 QS mod: -6; Hsp70 act: 0; S1P4 ag: -1; S1P4 antagonist: 31*; S1P4 antag conf: 43*; S1P1 antagonist: 40

Results for COc1ccc(C2=NN(CC(=O)NCc3ccco3)C(=O)CC2)cc1 ?
S1P3 antag: 18; AI-2 QS mod: 18; Hsp70 act: 0; S1P4 ag: 1; S1P4 antagonist: -9

How did O=C(NCCC(=O)N1CCc2ccccc21)c1ccco1 do in these assays?
AI-2 QS mod: 12

What do the screens show for `CCc1ccc2c(c1)/C(=C/C(=O)c1cccs1)C(=O)N2`?
AI-2 QS mod: 32; Hsp70 act: -1; S1P4 ag: -1; S1P4 antagonist: 66*; S1P4 antag conf: 109*; S1P1 antagonist: 78*

What do the screens show for `CCOC(=O)COc1ccccc1/C=C\[N+](=O)[O-]`?
S1P3 antag: 10; AI-2 QS mod: -90*; Hsp70 act: 1; S1P4 ag: -1; S1P4 antagonist: 33*; S1P4 antag conf: 114*; S1P1 antagonist: 72*

How did CCN(CC)c1ccc(NC(=O)c2ccccc2F)cc1 do in these assays?
S1P3 antag: 8; AI-2 QS mod: -6; Hsp70 act: 0; S1P4 ag: -1; S1P4 antagonist: -2

How did CCOC(=O)C(=Cc1ccc(Br)cc1)C(=O)OCC do in these assays?
S1P3 antag: -26; AI-2 QS mod: 16; S1P4 ag: 1; S1P4 antagonist: 90*; S1P4 antag conf: 115*; S1P1 antagonist: 35
